Compounds with a hit are over-represented: about 18% of the library has one in this group of screens.
DT40 TDP1 CPT: DT40-hTDP1 cell growth loss with CPT; chicken DT40 Tdp1-/-;hTDP1 cells + 20 nM CPT, ATP luminescence, 48 h; Potency, µM (top dose mostly 46.2 µM), inactives show top-dose activity change, negative = growth inhibition, most hits filed as inhibitors; hit rate 12% among 420,000; AID 686979; further: potency means the concentration at half of the fitted maximal effect; nearly all actives have a fitted effect of over 55% in size
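Chicken DT40 Tdp1-/- cells stably complemented with human TDP1 were seeded at 400 cells/well in medium containing 20 nM camptothecin, exposed to pin-transferred compounds, and grown at 37 °C for at least 48 hr. Viability was read as ATP luminescence.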
CtBP-E1A blk: inhibitors of CtBP/E1A interaction; AlphaScreen GST-E1A/His-CtBP binding, 1536-well; stronger effect = lower value; activity change, % (no concentration beside the values); hit rate 0.49% among 340,000; in the data active means activity change below about -65%; inconclusive means mostly about -30% to -63%
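Steps: dispense buffer (Tris pH 8.0, NaCl 300 mM, TCEP 1 mM, BSA, Tween 20); add 5X protein mix (GST-E1A, His-CtBP, 125 nM each); pin 23 nL compound; 2 h at 37 °C, dark; add 5X beads (50 ug/mL); 1 h; read.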
TDP1 inh: TDP1 (human) enzyme inhibition. Q9NUW8. recombinant TDP1, AlphaScreen DNA substrate cleavage. Potency, µM (titrated, usually from 130 µM), inactives show top-dose activity change, negative = inhibition, most hits filed as inhibitors. hit rate 0.28% among 350,000. AID 485290; further: potency means the concentration at half of the fitted maximal effect; nearly all actives have a fitted effect of over 40% in size
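Tdp1 1 nM final; 15 min RT w/ cpd; substrate 15 nM, 5 min; beads 10 ug/ml, 10 min; AlphaScreen read. Neg ctrl: no enzyme.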
Six1-Eya2 inh: blocks human Six1 binding to Eya2 | Q15475+O00167 | AlphaScreen GST-Six1/His-Eya2 binding, biochemical; stronger effect = lower value | activity change, % (concentration not given with the values) | hit rate 0.56% among 360,000 | AID 651725; in the data active means activity change below about -65%; inconclusive means mostly about -30% to -63%
Target sequence (O00167 whole entry, looked up): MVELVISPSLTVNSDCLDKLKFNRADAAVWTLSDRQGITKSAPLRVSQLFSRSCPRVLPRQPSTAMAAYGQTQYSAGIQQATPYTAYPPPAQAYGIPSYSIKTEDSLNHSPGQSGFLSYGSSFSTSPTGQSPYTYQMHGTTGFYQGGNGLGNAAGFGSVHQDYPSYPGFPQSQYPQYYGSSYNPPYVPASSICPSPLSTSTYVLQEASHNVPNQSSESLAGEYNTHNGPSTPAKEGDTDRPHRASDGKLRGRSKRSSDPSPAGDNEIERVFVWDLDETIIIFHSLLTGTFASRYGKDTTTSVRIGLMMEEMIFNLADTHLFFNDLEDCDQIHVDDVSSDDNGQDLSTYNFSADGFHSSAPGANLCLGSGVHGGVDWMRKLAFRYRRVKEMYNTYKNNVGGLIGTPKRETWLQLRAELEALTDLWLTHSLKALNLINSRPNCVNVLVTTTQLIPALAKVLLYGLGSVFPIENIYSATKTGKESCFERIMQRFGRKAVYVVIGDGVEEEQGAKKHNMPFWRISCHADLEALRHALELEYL
Target sequence (Q15475 whole entry, looked up): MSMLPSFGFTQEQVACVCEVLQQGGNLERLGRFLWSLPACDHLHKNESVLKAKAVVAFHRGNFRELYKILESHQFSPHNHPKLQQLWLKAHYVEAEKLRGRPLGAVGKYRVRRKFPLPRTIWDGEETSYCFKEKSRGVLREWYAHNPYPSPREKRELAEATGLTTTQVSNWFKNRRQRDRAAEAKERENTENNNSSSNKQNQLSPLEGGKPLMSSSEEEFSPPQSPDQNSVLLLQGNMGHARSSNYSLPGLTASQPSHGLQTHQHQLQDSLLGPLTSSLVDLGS
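Homogeneous AlphaScreen proximity assay pairing GST-Six1 with His-tagged Eya2 (added as 5X mix: 250 nM and 500 nM) in 50 mM Tris pH 8.0, 300 mM NaCl, 1 mM TCEP. Glutathione donor and nickel acceptor beads; 1 h, 37 °C, dark.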
TDP1 cell noCPT: qHTS for Inhibitors of human tyrosyl-DNA phosphodiesterase 1 (TDP1): qHTS in cells in absence of CPT | hit rate 15% among 420,000 | Potency, µM (highest dose often 46.2 µM), without a hit: top-dose activity change, negative = growth inhibition, usual class: inhibitors | DT40 Tdp1-/- hTDP1 cells, no CPT, ATP luminescence, 48 h; further: potency means the concentration at half of the fitted maximal effect; nearly all actives have a fitted effect of over 55% in size
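Cells were dispensed at 400 per well, compounds added by pin tool, plates incubated ≥48 hr at 37 °C, then CellTiter-Glo added for 30 min at room temperature before luminescence reading. Line: DT40 Tdp1-/- complemented with hTDP1; camptothecin omitted.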
IL1B secr inh: inflammasome signaling inhibition, IL-1 beta readout; THP-1 LPS/ATP IL-1B secretion, AlphaLISA, 16 h; stronger effect = lower value; activity change, % at 57.5 µM; hit rate 4.7% among 360,000; in the data active means activity change below about -50%; inconclusive means mostly about -30% to -49%
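Secreted IL-1B measured by AlphaLISA bead assay after 16 h compound exposure of THP-1 cells; compounds (final up to 57.5 uM) added 1 h before LPS (250 ng/mL) and ATP (1.25 mM) stimulation; lower signal means less secretion.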
* hit, by the source's call; ? = inconclusive; / = not tested or not shown; [ ] = remark or other dose. Unless noted, the call rests on the fitted dose curve; in most records, active means well fitted curve in the direction sought with a large enough effect; inconclusive means small, poorly fitted or top-dose-only effect, or another doubt; inactive means no such curve, though single readings can be large; an effect the other way counts as inactive or inconclusive. On the % scale 0 is the no-effect control and ±100 the full control effect.

SMILES	DT40 TDP1 CPT	CtBP-E1A blk	TDP1 inh	Six1-Eya2 inh	TDP1 cell noCPT	IL1B secr inh
O=C(c1ccc(CN2CCc3ccccc3C2)cc1)N1CCN(c2ccc(F)cc2)CC1	16.4µM*	-12.5	/	-18.3	13µM*	-62.5*
CC(C)c1ccc(-n2c(-c3ccccc3)c[n+]3c2CCc2ccccc2-3)cc1	0.0073µM*	-14.4	-1.2%	-3.0	0.0326µM*	-114.1*
COc1ccc(N(CC(=O)Nc2ccc3c(c2)OCCO3)S(=O)(=O)c2cccc(C)c2)cc1	25.9µM*	-5.5	0.5%	-7.5	?	-9.3
CCc1ccccc1NC(=O)CSCc1cnn(-c2ccccc2)c1-n1cccc1	?	/	5.7%	/	?	/
CCOc1ccc2cc(C(=O)NCc3ccccc3)c(=N)oc2c1	?	-3.4	/	7.2	?	-76.7*
Cc1ccc(NC(=O)Nc2ccc3c(c2)OCO3)cc1F	12.5%	5.6	2.1%	5.8	23.9%	?
O=C(N/N=C/c1ccc[nH]1)c1ccccc1O	26.2%	0.0	0.0%	0.0	-9.8%	-1.2
Cc1cc2[nH]c(=O)c(=O)[nH]c2cc1S(=O)(=O)N(C)C1CCCCC1	20.6µM*	-1.8	/	3.7	20.6µM*	35.6
O=[N+]([O-])c1ccccc1OCCCNCc1ccccc1	-0.7%	2.9	-2.6%	-6.2	-26.4%	?
CN1C2=CC=CC=CC2=[N+](C)C12C=CC(=[N+]([O-])[O-])C=C2[N+](=O)[O-] (stereo not drawn)	?	12.0	-1.2%	-24.7	?	3.5
Cc1nc2c(-c3ccccc3)c(C)nn2c(C)c1CCC(=O)NCc1ccccc1	-21.2%	/	1.2%	/	?	/
O=C(CCNC(=O)c1ccc(Cl)cc1)Nc1ccc(Cl)cc1F	14.7%	0.1	3.2%	3.2	-6.8%	0.0
COc1ccc(Br)cc1C1Nc2ccccc2C(=O)N1NC(=O)c1ccncc1 (stereo not drawn)	1.9%	11.6	0.0%	5.9	-26.0%	1.4
Cc1ccccc1-c1noc(-c2cccnc2N(C)Cc2ccc(Cl)cc2)n1	?	/	11.4%	/	?	/
CC1=Nc2cc(C(=O)NC3CCCC3)ccc2Sc2ccc(Cl)cc21	0.82µM*	/	7.6%	/	0.581µM*	/
COc1ccc(S(=O)(=O)N(CC(=O)Nc2ccc(S(=O)(=O)N3CCOCC3)cc2)c2ccccc2)cc1	-68.2%	-3.2	0.6%	0.4	0.164µM*	19.2
COc1cc(C2C(Oc3ccccc3C)C(=O)N2Cc2ccc(F)cc2)cc(OC)c1OC (stereo not drawn)	1.3%	-2.0	4.6%	0.6	?	27.9
CCOC(=O)Cn1c(=O)oc2cc(S(=O)(=O)Nc3cc(OC)cc(OC)c3)ccc21	16.4µM*	/	3.5%	/	20.6µM*	/
Cc1cccc(N(C)C(=O)c2cc(S(=O)(=O)N3CCCC3)cn2C)c1	-0.4%	-3.6	3.9%	2.4	-26.6%	-9.2
Clc1ccc(-c2csc(-c3nc(-c4ccc(Br)s4)cs3)n2)cc1	4.4%	/	0.9%	/	-6.9%	/
Cc1ccc(C(=O)N2CCC3(CC2)Oc2ccc(Cl)cc2C(=O)C32CC(c3ccc(Cl)cc3)=NO2)s1 (stereo not drawn)	-2.6%	4.3	2.5%	0.8	1.1%	-3.6
COc1cc(/C=N/NC(=O)c2ccc(CN3C(=O)c4cccc5cccc3c45)cc2)cc(OC)c1O	13µM*	0.1	0.0%	8.6	?	40.1
O=C(c1cc2nc(-c3ccco3)cc(C(F)(F)F)n2n1)N1CCCCCC1	?	-0.2	0.0%	6.7	?	-3.7
COc1ccc(/C=C/C(=O)c2c(C)nc3ccccn23)cc1	-12.1%	-3.5	2.0%	-0.8	-8.9%	-4.7
O=C(/C=C/c1ccc(NC(=O)c2ccccc2-c2ccccc2C(=O)O)cc1)c1ccccc1	-18.6%	/	-7.0%	6.8	?	-61.5*
SMILES	DT40 TDP1 CPT	CtBP-E1A blk	TDP1 inh	Six1-Eya2 inh	TDP1 cell noCPT	IL1B secr inh
Cc1ccc(C(=O)NC(C#N)=C(Cl)Cl)cc1	?	-2.6	5.1%	-1.4	2.31µM*	-103.1*
COc1ccc(-c2ccc3c(N)c(C(=O)NC(C)C)sc3n2)cc1OC	-24.6%	-23.3	1.4%	-15.3	16.4µM*	/
COc1ccccc1NC(=O)c1ccc(-c2nc(COc3ccc(C)cc3)c(C)o2)cc1	20.6µM*	/	2.8%	/	18.4µM*	/
O=C(c1cccn2c(=O)c3cc(Cl)ccc3nc12)N1CCN(Cc2ccc3c(c2)OCO3)CC1	?	5.2	-2.6%	6.1	?	-26.3
COc1ccc(OC)c(NC(=O)c2ccc(-c3nc(COc4ccccc4)c(C)o3)cc2)c1	?	/	0.0%	/	13µM*	/
COc1ccc(N2CCN(c3oc(/C=C/c4ccccc4OC)nc3C#N)CC2)cc1	?	/	4.7%	/	?	/
COCC1CCCN(Cc2nc(C(c3ccccc3)c3ccccc3)no2)C1 (stereo not drawn)	?	6.8	-7.2%	11.4	18.4µM*	-4.2
CC(=O)Nc1cccc(-c2nnc3c4ccccc4c(C)nn23)c1	/	/	4.8%	/	/	/
O=C(O)c1cc([N+](=O)[O-])ccc1NCCO	-15.1%	10.3	-1.2%	10.8	-18.9%	13.1
Cc1ccc(-c2nnc(NCc3nc4ccccc4[nH]3)c3ccccc23)cc1S(=O)(=O)N1CCCCC1	20.6µM*	-15.0	5.3%	-12.7	16.4µM*	-3.0
CCOC(=O)c1c(C)n(-c2ccccc2)c2ccc(OC(=O)c3cccc(Cl)c3)cc12	?	/	3.8%[2.28 µM]	/	25.9µM*	/
COc1ccc(NC(=O)c2c(-c3ccc(C)cc3)nnc3ccccc23)c(OC)c1	18.4µM*	/	5.3%	/	16.4µM*	/
C=CC[C@H](CC(=O)NCCO)C(=O)N[C@@H](C)COC(=O)[C@@H](CC=C)CC(=O)OC(C)(C)C	-16.8%	/	-0.1%	-3.0	-12.9%	4.6
CNC(=O)C1(C)Cc2c(-c3ccc4c(c3)OCO4)ccnc2O1 (stereo not drawn)	?	2.3	/	4.3	?	29.7
Cc1cc(/C=C2\NC(=S)N(C)C2=O)ccc1N1CCCC1	?	0.5	10.8%	-12.3	?	-8.1
Cc1ccc(C(=O)COC(=O)c2cnccn2)cc1[N+](=O)[O-]	-16.5%	-19.0	2.9%	-18.3	-16.6%	-4.4
CCN(CC)CCC(c1ccc(OC)cc1)c1c(O)cc(OC)cc1OC (stereo not drawn)	20.6µM*	-2.9	5.0%	-4.7	?	-19.1
CC(=O)Nc1ccc(NC(=O)C2CCN(C(=O)c3cccs3)CC2)cc1	23.1µM*	/	-5.1%	2.4	-11.3%	?
